Some test systems named below: HCT-15 colon; HT29 colon; SNB-75 CNS; SNB-19 CNS; U251 CNS; PC-3 prostate; SK-MEL-5 melanoma; UACC-62 melanoma; LOX IMVI melanoma; SK-MEL-28 melanoma; SK-MEL-2 melanoma; EKVX NSCLC; SN12C renal; UO-31 renal; TK-10 renal; ACHN renal; CAKI-1 renal; A498 renal; CCRF-CEM leukemia; MOLT-4 leukemia.
What all share (assay): NCI-60 one-dose screen, 48 h (100 = growth as untreated, 0 = no growth, -100 = all killed)
Common to all, as to details: 10 µM unless noted

The panel holds about 83,000 compounds, 20% with a hit somewhere; the sample as a whole holds those more often.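 How to read the values: 0–100, growth inhibition (40 = 60% inhibited); 0, no net growth; -100 to 0, cell death (-40 = 40% of starting cells died; -100 = all dead).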 A number with no mark means an inactive call. Active and inactive are the calls of the source. Rule for the calls: active = growth percent below 10; inactive = the rest.

For the compound `CC(=O)c1c(C)nc2ccccc2c1/C=C/c1cccc(C)c1`, the growth is 31.3% in the assay with HCT-15 colon; 18.5% in the assay with HT29 colon; 60% in the assay on SNB-75 CNS; 74.1% in the assay on SNB-19 CNS; 49.8% in the assay on U251 CNS; 65.8% with PC-3 prostate. Also, the growth was 54.3% in the assay with SK-MEL-5 melanoma; 47.8% with UACC-62 melanoma; 42% with LOX IMVI melanoma; 75% in the assay on SK-MEL-28 melanoma; 36.2% in the assay with SK-MEL-2 melanoma; 71.5% in the assay with EKVX NSCLC. In addition, the growth in the assay with SN12C renal was 67.7%; with UO-31 renal, 56.4%; in the assay on TK-10 renal it was 79.9%; in the assay on ACHN renal, 73.7%; with CAKI-1 renal, 46.3%; in the assay on A498 renal, 50.1%. Also, the growth was 54.4% in the assay on CCRF-CEM leukemia and 31% in the assay with MOLT-4 leukemia.

Consider `Nn1c(-c2ccc(Cl)cc2)nc2c(-c3ccc(Cl)cc3)nc3ccc(Cl)cc3c2c1=O`, for which the growth with HCT-15 colon is 58.2%; with HT29 colon, 7.88% (active); with SNB-75 CNS, -51.4% (active); with SNB-19 CNS, 28.2%; in the assay on U251 CNS, -63.5% (active); with PC-3 prostate, 36.6%. Further, the growth with SK-MEL-5 melanoma is 52.5%; with UACC-62 melanoma, 30.3%; with LOX IMVI melanoma, 20.2%; in the assay on SK-MEL-28 melanoma it was -67.2% (active); in the assay on SK-MEL-2 melanoma, 73.3%; in the assay with EKVX NSCLC it was 6.86% (active). For the same compound, the growth is -3.15% (active) in the assay on SN12C renal; -24.9% (active) in the assay with UO-31 renal; 0.823% (active) in the assay on TK-10 renal; 4.66% (active) in the assay on ACHN renal; 14.7% in the assay on CAKI-1 renal; 21.3% in the assay on A498 renal. The growth in the assay with CCRF-CEM leukemia is -15.8% (active); in the assay with MOLT-4 leukemia it was 32.3%.

Turning to `Cc1ccc(Nc2nc(-c3cc(O)c(C)c(C)c3O)cs2)cc1`, the growth in the assay with HCT-15 colon was 76.7%; in the assay on HT29 colon it was 112%; with SNB-75 CNS it was 102%; in the assay on SNB-19 CNS, 110%; with U251 CNS it was 97.2%; in the assay on PC-3 prostate, 71%. Also, the growth in the assay with SK-MEL-5 melanoma is 97.6%; with UACC-62 melanoma, 92.7%; with LOX IMVI melanoma, 75.1%; in the assay with SK-MEL-28 melanoma, 115%; in the assay with SK-MEL-2 melanoma, 105%; in the assay on EKVX NSCLC, 97.4%. Besides, the growth in the assay on SN12C renal was 97%; in the assay with UO-31 renal, 89.7%; in the assay with TK-10 renal, 120%; in the assay on ACHN renal it was 99.1%; with CAKI-1 renal, 92.7%; in the assay on A498 renal, 123%. In addition, the growth was 14.8% with CCRF-CEM leukemia and 26.5% with MOLT-4 leukemia.

As to `COc1ccc(Oc2nc(Nc3ccc(N4CCOCC4)cc3)ncc2NC(=O)c2cc(OC)cc(OC)c2)cc1`, the growth was 67.7% in the assay on HCT-15 colon; 72% with HT29 colon; 79.1% in the assay with SNB-75 CNS; 87.4% in the assay on SNB-19 CNS; 82.7% in the assay with U251 CNS; 67.5% with PC-3 prostate. For the same compound, the growth in the assay on SK-MEL-5 melanoma is 77.2%; with UACC-62 melanoma, 87.8%; in the assay on LOX IMVI melanoma, 84.7%; in the assay on SK-MEL-28 melanoma, 100%; in the assay with SK-MEL-2 melanoma it was 95.4%; in the assay on EKVX NSCLC, 94.8%. The growth is 89% in the assay on SN12C renal; 55.5% with UO-31 renal; 103% in the assay with TK-10 renal; 86.1% with ACHN renal; 100% in the assay with CAKI-1 renal; 8.34% (active) with A498 renal. Besides, the growth was 70% in the assay on CCRF-CEM leukemia and 53.3% in the assay on MOLT-4 leukemia.

Consider `NC(N)=NC(N)=NCCCc1ccco1`, for which the growth with HCT-15 colon is 106%; with HT29 colon it was 94.4%; in the assay with SNB-75 CNS, 111%; with SNB-19 CNS it was 103%; in the assay with U251 CNS it was 101%; in the assay with PC-3 prostate, 103%. Moreover, the growth is 101% in the assay on SK-MEL-5 melanoma; 113% with UACC-62 melanoma; 97.1% in the assay with LOX IMVI melanoma; 98.8% in the assay with SK-MEL-28 melanoma; 96.1% in the assay with SK-MEL-2 melanoma; 113% in the assay with EKVX NSCLC. The growth in the assay on SN12C renal is 108%; in the assay with UO-31 renal, 102%; in the assay on TK-10 renal, 86.2%; in the assay with ACHN renal, 107%; in the assay on CAKI-1 renal it was 96.4%; with A498 renal, 118%. In addition, the growth is 101% with CCRF-CEM leukemia and 93.2% in the assay on MOLT-4 leukemia.

`NS(=O)(=O)c1ccc(C(=O)N=Nc2c(O)[nH]c3c(F)cccc23)cc1`: the growth in the assay with HCT-15 colon was 105%; with HT29 colon, 99.6%; in the assay on SNB-75 CNS, 97.7%; in the assay on SNB-19 CNS, 97.4%; in the assay on U251 CNS it was 98.6%; in the assay on PC-3 prostate, 94.9%. For the same compound, the growth is 101% in the assay on SK-MEL-5 melanoma; 99.6% with UACC-62 melanoma; 98% in the assay with LOX IMVI melanoma; 105% with SK-MEL-28 melanoma; 104% with SK-MEL-2 melanoma; 102% in the assay on EKVX NSCLC. Further, the growth is 97.1% in the assay with SN12C renal; 76.4% in the assay on UO-31 renal; 107% in the assay on TK-10 renal; 97.3% with ACHN renal; 93.2% in the assay on CAKI-1 renal; 104% in the assay on A498 renal. The growth in the assay with CCRF-CEM leukemia is 102%; with MOLT-4 leukemia, 124%.
